Measured values reported in PubChem BioAssay (EPA / NIEHS).
A structure can be active in one record and inactive in another. Activity calls are given as the source filed them. The calls were made as follows: active = hit-call score of the fitted dose curve at least 0.9, where 1 is the maximum; inactive = score below 0.9.

Experiment: ATG_TCF_b_cat_CIS: Attagene CIS-FACTORIAL HepG2 Assay for human T-Cell-Factor with beta-catenin (TCF/b-cat) (AID 2282965)
Conditions: HepG2 TCF/beta-catenin cis-reporter transcription, actives raise or lower the signal
Procedure, shortened: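 Endogenous transcription factor activity is captured through cis-promoter reporter constructs transiently introduced into human HepG2 liver cells. Induced reporter mRNA is measured after 24 h and fitted bidirectionally relative to DMSO.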

| Structure (SMILES) | outcome | AC50 |
| --- | --- | --- |
| O=C(O)C(F)(OC(F)(F)C(F)(OC(F)(F)C(F)(OC(F)(F)C(F)(F)C(F)(F)F)C(F)(F)F)C(F)(F)F)C(F)(F)F (configuration not stated) | inactive | – |
| O=C(O)C(F)(F)C(F)(F)C(F)(F)C(F)(F)C(F)(F)C(F)(F)C(F)(F)C(F)(F)Cl | – | 50 µM (active) |
| c1ccc(-c2ccccc2-c2ccccc2)cc1 | inactive | – |
| CNC(=S)NC | inactive | – |
| OCCCC(F)(F)C(F)(F)C(F)(F)C(F)(F)C(F)(F)C(F)(F)C(F)(F)F | inactive | 33.7 µM (active) |
| CCN(CC)c1ccc2c(C)cc(=O)oc2c1 | inactive | – |
| O=C(O)C(F)(F)C(F)(F)C(F)(F)C(F)(F)C(F)(F)C(F)(F)C(F)(F)C(F)(F)C(F)(F)C(F)(F)C(F)(F)C(F)(F)C(F)(F)F | inactive | – |
| FC(F)(F)C(F)(F)C(F)(F)C(F)(F)CCI | inactive | – |
| Cc1ccc(S(=O)(=O)NCl)cc1 | inactive | – |
| C=CC(=O)OCC(F)(F)C(F)(F)C(F)(F)C(F)(F)C(F)(F)C(F)(F)C(F)(F)F | inactive | – |
| C#C[C@]1(O)CC[C@H]2[C@@H]3CCc4cc(OC)ccc4[C@H]3CC[C@@]21C | inactive | – |
| O=C(O)C(F)(F)C(F)(F)OC(F)(F)F | inactive | – |
| CCCCCCCCCCCCCCCC[N+](C)(C)Cc1ccccc1 | inactive | – |
| CCO[Si](CCC(F)(F)C(F)(F)C(F)(F)C(F)(F)C(F)(F)C(F)(F)F)(OCC)OCC | inactive | – |
| c1ccc(B(c2ccccc2)c2ccccc2)cc1 | inactive | – |
| C=C(C)C(=O)OCCC(F)(F)C(F)(F)C(F)(F)C(F)(F)C(F)(C(F)(F)F)C(F)(F)F | inactive | – |
| COC(=O)C1CCC(C(=O)OC)CC1 (configuration not stated) | inactive | 55.4 µM (active) |

| Structure (SMILES) | outcome | AC50 |
| --- | --- | --- |
| CC(C)OC(=O)c1ccccc1C(=O)OC(C)C | inactive | – |
| CCCCCCC(C)OC(=O)CCCCC(=O)OC(C)CCCCCC (configuration not stated) | inactive | – |
| C=CC(F)(F)C(F)(F)C(F)(F)C(F)(F)C(F)(F)C(F)(F)C(F)(F)C(F)(F)F | inactive | – |
| C(=C(c1ccccc1)c1ccccc1)c1ccccc1 | inactive | – |
| O=C(O)C(F)(F)C(F)(F)C(F)(F)F | inactive | – |
| OC[C@@H](O)[C@@H](O)[C@H](O)[C@@H](O)CO | inactive | – |
| O=C(OCCOCCOCCOC(=O)c1ccccc1)c1ccccc1 | inactive | – |
| OCC(F)(F)C(F)(F)C(F)(F)F | inactive | – |
| O=C(CC(=O)C(F)(F)C(F)(F)F)C(F)(F)F | inactive | 150 µM (active) |
| Oc1ccc(Nc2ccccc2)cc1 | inactive | – |
| COC(=O)CCC(F)(F)C(F)(F)C(F)(F)C(F)(F)F | inactive | – |
| CCCCCCCOC(=O)c1ccccc1C(=O)OCCCCCCC | inactive | – |
| OCC(F)(F)C(F)(F)C(F)(F)C(F)(F)C(F)(F)C(F)F | inactive | – |
| FC(F)(F)C(F)(F)C(F)(F)C(F)(F)C(F)(F)C(F)(F)CC1CO1 (configuration not stated) | inactive | – |
| CC/C=C\CCOC(=O)c1ccccc1 | inactive | – |
| CS(C)(=O)=O | inactive | – |
| C=CC(F)(F)C(F)(F)C(F)(F)C(F)(F)C(F)(F)C(F)(F)C(F)(F)C(F)(F)C=C | inactive | – |
